Structures are written as SMILES. Calls of active or inactive are those of the source. The rule behind the calls is not given here.

This test relates to Aerobactin synthetase IucA (Klebsiella pneumoniae hvKP1). Put plainly: IucA enzyme inhibition, primary screen, biochemical, Spectrum library (AID 1346200).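 Note: 100% = wells without compound and 0% = wells lacking enzyme.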 The settings on record: malachite green pyrophosphate, A620, at 8 µM, hits give low values.
As to `CCCCCCCCCCCCCCCC(=O)OC/C=C(C)/C=C/C=C(C)/C=C/C1=C(C)CCCC1(C)C`, the activity remaining was 89% (inactive).
On to `CCCc1nc(C)c2c(=O)[nH]c(-c3cc(S(=O)(=O)N4CCN(CC)CC4)ccc3OCC)nn12`, for which the activity remaining was 111% (inactive).
The value for `C#C[C@]1(O)CCC2C3CCC4=CC(=O)CC[C@@H]4C3CC[C@@]21C` (stereo not given in full) was 108% (inactive); that for `O=C1C(CCS(=O)c2ccccc2)C(=O)N(c2ccccc2)N1c1ccccc1` (stereo not given) was 116% (inactive).
Under `CCCC1O[C@@H]2CC3C4CCC5=CC(=O)C=CC5(C)C4[C@@H](O)CC3(C)[C@]2(C(=O)CO)O1` (stereo not given in full) stands 115% (inactive).
Regarding `CC1CC(OC(=O)c2ccccc2O)CC(C)(C)C1` (stereo not given), the activity remaining was 110% (inactive).
Regarding `Nc1nccs1`, the activity remaining is 89.3% (inactive).
The value for `CC(=O)OC/C=C(\C)CC/C=C(\C)CC/C=C(\C)CC/C=C(\C)CC/C=C(\C)CC/C=C(\C)CC/C=C(\C)CC/C=C(\C)CCC=C(C)C` was 120% (inactive); that for `CO[C@@]1(NC(=O)CSCC#N)C(=O)N2C(C(=O)O)=C(CSc3nnnn3C)CSC21` (stereo not given in full) was 98.6% (inactive); that for `CCCCCCNC(=O)n1cc(F)c(=O)[nH]c1=O` was 112% (inactive).
For the compound `O=c1c2cc(O)c(O)cc2oc2cc(O)c(C3O[C@H](CO)[C@H](O)[C@@H](O)[C@H]3O)c(O)c12` (stereo not given in full), the activity remaining is 93.6% (inactive).
With `CC1C/C=C/C=C/C=C/C=C/C(O[C@@H]2O[C@H](C)[C@@H](O)[C@H](N)[C@@H]2O)CC2OC(O)(CC(O)CC3OC3/C=C/C(=O)O1)CC(O)C2C(=O)O` (stereo not given in full), the activity remaining was 118% (inactive).
Under `O=c1oc2ccccc2cc1O` stands 110% (inactive); under `c1ccc(CN(CC2=NCCN2)c2ccccc2)cc1`, 120% (inactive); under `O=C1c2ccccc2C(=O)c2c(O)c(O)cc(O)c21`, 118% (inactive).
The value for `O=C(CCc1ccc(O)cc1)c1c(O)cc(O)cc1O[C@@H]1O[C@H](CO)[C@@H](O)[C@H](O)[C@H]1O` was 105% (inactive); that for `C=CCc1ccc(OC(=O)c2ccccc2)c(OC)c1` was 95.9% (inactive).
The value for `Cc1c(S(=O)(=O)O)oc2c1C(=O)C(=O)c1c-2ccc2c1CCCC2(C)C` was 127% (inactive); that for `COc1cc(C)c2c(c1C=O)Oc1c(c(C)c(O)c3c1C(O)OC3=O)OC2=O` (stereo not given) was 114% (inactive).
Turning to `C1CNCCN1`, the activity remaining is 120% (inactive).
As for `S=c1ccss1`, the activity remaining is 84.5% (inactive).
The value for `O=C(O[C@@H]1Cc2c(O)cc(O)cc2O[C@@H]1c1cc(=O)c(O)c2c(O)c(O)cc([C@H]3Oc4cc(O)cc(O)c4C[C@H]3O)c2c1)c1cc(O)c(O)c(O)c1` was 106% (inactive); that for `CON` was 103% (inactive); that for `O=c1[nH]cnc2nc[nH]c12` was 89.8% (inactive).
The value for `CC(C)=CCc1c2c(c3occ(-c4ccc(O)cc4)c(=O)c3c1O)C=CC(C)(C)O2` was 99.3% (inactive); that for `Nc1nc2c(c(=O)[nH]1)N(C=O)C(CNc1ccc(C(=O)N[C@@H](CCC(=O)O)C(=O)O)cc1)CN2` (stereo not given in full) was 104% (inactive); that for `CC(=O)[C@@]1(O)CCC2C3C=C(Cl)C4=CC(=O)[C@@H]5CC5[C@]4(C)C3CC[C@@]21C` (stereo not given in full) was 105% (inactive).
The value for `Cc1c(C)c2c(c(C)c1O)CCC(C)(COc1ccc(CC3SC(=O)NC3=O)cc1)O2` (stereo not given) was 117% (inactive).
`C[C@]12CCC3c4ccc(O)cc4CCC3C1C[C@@H](O)[C@@H]2O` (stereo not given in full): the activity remaining was 99.6% (inactive).
The value for `CC(=O)NC(C(=O)O)C(C)(C)SN=O` (stereo not given) was 97% (inactive); that for `CC1(C)C(=O)CC[C@@]2(C)C1C[C@@H](O)[C@@]1(C)C3=CC(=O)O[C@@H](c4ccoc4)[C@]3(C)CCC21` (stereo not given in full) was 111% (inactive).
The value for `COc1cc(S(C)=O)ccc1-c1nc2ncccc2[nH]1` (stereo not given) was 108% (inactive).
The value for `COC(=O)[C@@H]1OC(=O)[C@H]2O[C@@]23[C@@]1(C)CCC1[C@@]2(C)CCC(=O)C(C)(C)C2C[C@@H](OC(C)=O)[C@]13C` (stereo not given in full) was 109% (inactive).
In the case of `COc1cc(O)c(C(=O)O)c(O)c1`, the activity remaining was 102% (inactive).
In the case of `CC(=O)OCC(=O)[C@@]1(O)CCC2C3CC[C@@H]4C[C@H](O)CC[C@]4(C)C3C(=O)C[C@@]21C` (stereo not given in full), the activity remaining was 97.5% (inactive).
The value for `CC(=O)OC1CCC2(O)CC1(C)CCC1C2CC1(C)C` (stereo not given) was 107% (inactive); that for `CCOC(=O)[C@H](CCc1ccccc1)N[C@@H](C)C(=O)N1CCC[C@H]1C(=O)O` was 113% (inactive); that for `CC12CCC3c4ccc(OCc5ccccc5)cc4CCC3C1C[C@@H](O)[C@@H]2O` (stereo not given in full) was 119% (inactive).
The value for `CC[C@H]1OC(=O)[C@H](C)[C@@H](O[C@H]2C[C@@](C)(OC)[C@@H](O)[C@H](C)O2)[C@H](C)[C@@H](O[C@@H]2O[C@H](C)C[C@H](N(C)C)[C@H]2O)[C@](C)(O)C[C@@H](C)/C(=N\OCOCCOC)[C@H](C)[C@@H](O)[C@]1(C)O` was 118% (inactive); that for `COc1cc(NS(=O)(=O)c2ccc(N)cc2)ncn1` was 92.3% (inactive).

Values taken from PubChem BioAssay.
